The values that follow come from PubChem BioAssay AID1220 (Sanford-Burnham Center for Chemical Genomics, 2008).

The inhibition is the drop in the measured response relative to a control, in per cent.

The campaign covered roughly 190,000 compounds. About 1,300 (0.68%) were called active. No stated cut-off is given here; in the data, active means inhibition above about 50%; inactive means the rest. The sample as a whole holds a higher share of actives than the screen did.

In this assay the target is Mannose-6-phosphate isomerase (Homo sapiens) (UniProt P34949). Nature of the assay: human PMI inhibitors, high substrate, primary screen, biochemical, fluorescence intensity, high mannose 6-phosphate (AID 1220). The note with it: recombinant PMI enzyme, coupled fluorescence intensity; at 20 µM; hits give high values.
Mannose-6-phosphate isomerase (Homo sapiens), sequence (P34949 whole entry, looked up): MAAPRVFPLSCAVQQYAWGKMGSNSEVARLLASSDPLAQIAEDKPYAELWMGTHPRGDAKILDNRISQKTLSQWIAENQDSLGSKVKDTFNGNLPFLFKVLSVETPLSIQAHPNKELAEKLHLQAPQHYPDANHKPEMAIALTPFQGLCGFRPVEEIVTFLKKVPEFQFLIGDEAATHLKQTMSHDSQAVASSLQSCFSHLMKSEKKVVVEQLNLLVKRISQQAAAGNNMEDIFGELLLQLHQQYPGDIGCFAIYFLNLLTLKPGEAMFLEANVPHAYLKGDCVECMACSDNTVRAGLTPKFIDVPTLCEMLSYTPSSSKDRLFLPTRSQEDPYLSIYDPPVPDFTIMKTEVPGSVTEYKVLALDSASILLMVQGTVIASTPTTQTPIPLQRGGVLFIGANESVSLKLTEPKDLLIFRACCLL
Regarding `CC(C)NC(=S)Nc1ccc2[nH]c(=O)[nH]c2c1`, the inhibition is -22% (inactive).

Take `CNS(=O)(=O)c1ccc(NC(=S)Nc2ccc3c(c2)OCO3)cc1`: the inhibition is 55.7% (active). With `C(=Nc1ccc(Nc2ccccc2)cc1)c1ccc2ccccc2c1`, the inhibition is -17.3% (inactive). In the case of `Cc1cc(O)ccc1N/C=C1\CCCC1=O`, the inhibition is 54.1% (active).

In the case of `COc1ccccc1NC(=O)CC1S/C(=N/N=C2\CCCc3ccccc32)NC1=O` (stereo unspecified), the inhibition is 6.9% (inactive). The figure for `COc1ccc(NC(=S)Nc2ccc3snnc3c2)cc1` is 54.2% (active); for `O=C(O)CCc1ccc(-c2cccs2)n1CCc1ccccc1` it is 3.8% (inactive); for `CCn1c(SCc2nc3sc(C(=O)O)c(C)c3c(=O)[nH]2)nnc1-c1ccc(Cl)cc1` it is -1% (inactive). On to `CCOC(=O)CCC(NC(=O)CCCCCCCCC(=O)NC(CCC(=O)OCC)C(=O)OCC)C(=O)OCC` (stereo unspecified), for which the inhibition is 6.1% (inactive). With `Cc1ccc(NC(=O)CCC(=O)N/N=C/c2cccs2)cc1` the figure was -0.5% (inactive); with `CC(C)c1ccc(S(=O)(=O)/N=C2/C=C(Sc3ncn[nH]3)C(=O)c3ccccc32)cc1`, 80% (active). With `O=C(Nc1ccccc1)C1=C[C@@H](c2ccccc2)C[C@@H](OCc2ccc(CO)cc2)O1` the figure was 15.7% (inactive); with `CCCCCNCc1cccn1C`, -9.2% (inactive).

On to `Cc1noc(C)c1C(=O)N1CCN(Cc2ccc3c(c2)OCO3)CC1`, for which the inhibition was 6.8% (inactive). The figure for `Cc1c(NC(=O)c2cc3ccccc3o2)c(=O)n(-c2ccccc2)n1C` is -16.9% (inactive); for `COc1cc(/C=C2/C(C)=C(C#N)c3nc(N)c(C#N)c(C)c32)ccc1OCC(=O)O` it is 50.9% (active); for `CN(C(=O)COc1ccccc1)c1nnc(-c2cccnc2)s1` it is -0.3% (inactive). On to `CCOc1ccccc1NC(=O)CN(c1ccc(OC)cc1OC)S(=O)(=O)c1ccccc1[N+](=O)[O-]`, for which the inhibition was -0.9% (inactive). `COc1ccc(OC)c(NC(=S)NCC(c2cccnc2)N2CCOCC2)c1` (stereo unspecified): the inhibition is 2.4% (inactive).

`COc1ccc(NC(=O)c2ccc3snnc3c2)cc1`: the inhibition is -1.3% (inactive). Consider `O=C(COC(=O)c1cccnc1)Nc1ccc2c(c1)OCO2`, for which the inhibition is 17.6% (inactive). Turning to `CC/C(CC(=O)C(F)(F)F)=N\NC(=O)/C(C#N)=C/N(C)C`, the inhibition was -0.8% (inactive). In the case of `COc1ccc(C(=O)NCc2nnc(SCC(=O)Nc3cccc(F)c3)o2)cc1`, the inhibition was -10.6% (inactive).

For the compound `CCOc1ccc(NC(=S)N(CCN2CCOCC2)Cc2cc3cc4c(cc3[nH]c2=O)OCO4)cc1`, the inhibition was 61.3% (active).

Regarding `CC(C)C(c1nnnn1Cc1ccc(F)cc1)N1CCN(c2ccc(O)cc2)CC1` (stereo unspecified), the inhibition was 66.2% (active). In the case of `CCCn1c(C)cc(C(=O)COc2ccc(C)nc2[N+](=O)[O-])c1C`, the inhibition is 3.2% (inactive). The figure for `COc1ccccc1CNC(=O)Nc1cccs1` is -15.1% (inactive); for `COc1ccc(/C(=C\Nc2ccc(C)c(C)c2)C(C)=O)cc1OC` it is 56.5% (active). The figure for `CCN(CC)c1ccc(/C=N/N=C(c2ccccc2)c2ccccc2)c(O)c1` is 4.8% (inactive). With `CCOC(=O)N1CCN(c2cccc(C)c2C)CC1`, the inhibition was -11.4% (inactive). In the case of `COc1ccc(/C(C)=N/NC(=O)C2CC2)cc1`, the inhibition was -2.9% (inactive). With `Cc1ccc2ncccc2c1[N+](=O)[O-]` the figure was 9.7% (inactive); with `CC(=O)OCCN(C)c1cc(SC(C)C)c2nonc2c1[N+](=O)[O-]`, 24.4% (inactive); with `CCOC(=O)C(C#N)C(Cc1ccccc1)c1ccco1` (stereo unspecified), 5.7% (inactive).

Consider `Cc1ccc2nc(N3CCOCC3)c(C=O)c(=O)n2c1`, for which the inhibition is 2.9% (inactive).

Take `CCN1/C(=C/c2cc[n+](C)cc2)C=Cc2cc(C)ccc21`: the inhibition was 66.7% (active).

For the compound `COC(=O)c1ccc(C)c(N(CCO)CCO)c1`, the inhibition is 0.5% (inactive). The figure for `Cc1ccc(C2NC(=O)NC3=C2CCc2ccccc23)cc1` (stereo unspecified) is 40.5% (inactive); for `CCOc1ccc(NC(=O)C2CC(C)=C(C)CC2C(=O)O)cc1` (stereo unspecified) it is 0.7% (inactive). With `Cc1cc(C(=O)COc2cccnc2[N+](=O)[O-])c(C)n1-c1ccccc1` the figure was 53.3% (active); with `Cc1cc(C)nc(NC(=O)c2csnn2)c1`, -2.9% (inactive); with `CCc1ccc(NC(=O)CO/N=C(\C)c2cc3ccccc3o2)cc1`, 45% (inactive). With `c1ccc2c(c1)NC1(CCCCC1)n1c-2nc2ccccc21` the figure was 8.3% (inactive); with `CCN(CC)CCCNC1=C(Cl)C(=O)c2ccccc2C1=O`, 58.1% (active).

Take `CC1(C)C(=O)N(OCc2ccccc2)C(C)(C)C(=O)N1OCc1ccccc1`: the inhibition was -1.9% (inactive).

For `O=C(c1ccc2c3c(cccc13)CC2)C1CCCN(Cc2cccnc2)C1` (stereo unspecified), the inhibition was 11.4% (inactive). In the case of `Cc1cc(C)c2c(N)c3cccc(C)c3nc2n1`, the inhibition was 5.4% (inactive).

Consider `CCOC(=O)/C(=C/c1c(C)n(C)c2ccc([N+](=O)[O-])cc12)C(C)=O`, for which the inhibition is 2.1% (inactive). As to `CCc1ccccc1OCCCCCNCCO`, the inhibition is 1.5% (inactive). The figure for `CC(=O)C1=C(C)OC(N)=C(C#N)C1c1ccco1` (stereo unspecified) is 10.4% (inactive).

Turning to `COc1ccc(NC2CC(=O)N(C(C)C)C2=O)cc1` (stereo unspecified), the inhibition is 8.8% (inactive). In the case of `Cc1cc2c(nn1)CCC/C2=N\O`, the inhibition was 4% (inactive).

For `C=CCc1cccc(/C=N/NC(=O)CNc2ccccc2OC)c1O`, the inhibition was -20.8% (inactive). For the compound `CC(C)N1CCN(c2ccncc2S(=O)(=O)N2CCOCC2)CC1`, the inhibition was -5.7% (inactive). The figure for `COc1ccc(NC(=S)Nc2cccc(Cl)c2Cl)cc1OC` is 40.9% (inactive).

On to `CN(c1ccc(OCC(=O)OCC(=O)NC2CCCC2)cc1)S(=O)(=O)c1ccc2ccccc2c1`, for which the inhibition is 23.5% (inactive).

Take `COC(=O)CSc1nc(C)cc(N2CCOCC2)n1`: the inhibition was -3.4% (inactive). Regarding `O=c1[nH]cnc2ccsc12`, the inhibition was -6% (inactive).

In the case of `CCOC(=O)c1c(C)oc2c1c(C(c1ccncc1)N1CCOCC1)c(O)c1ccccc12` (stereo unspecified), the inhibition is 10.8% (inactive). `O=[N+]([O-])c1cc(C=Nc2ccc3ccccc3c2)ccc1Br`: the inhibition was 51.5% (active). With `OCCOCCOc1ccc(-c2nn[nH]n2)cc1` the figure was -12.5% (inactive); with `Oc1ccc(CNc2ccccc2F)c2cccnc12`, 73.8% (active); with `C=CCOc1ccc(/C(CC)=N/O)c(OC)c1`, 6.3% (inactive). The figure for `C1CCCN(c2nc3nonc3nc2N2CCCCCC2)CC1` is -3.2% (inactive). With `CC(C)(Cl)C1Cc2cc3ccc(=O)oc3cc2O1` (stereo unspecified) the figure was -9.9% (inactive); with `O=C1C=C(Nc2ccccc2O)c2ccccc2C1=O`, 62.6% (active).
